Experimental data from PubChem BioAssay AID2405 (Southern Research Specialized Biocontainment Screening …, 2010).

test: anti-RSV activity of probe candidates, cell-based (AID 2405); details: RSV cytopathic effect inhibition, HEp-2 cells, stronger effect = higher value; at 100 µM unless noted; call rule not given here

Maximum inhibition, inactive:
O=C(Nc1nc(-c2ccc(Cl)cc2)cs1)c1cccc(Cl)c1 6.93% [at 25 µM]
O=c1c2cc(Br)ccc2nc2n1CC/C2=C/c1ccccc1 10.8%
CN(C)CCCNC(=S)N1CCN(c2nc(-c3ccccc3)cs2)CC1 5.31% [at 25 µM]
Cc1cccc2c(=O)n(-c3ccccc3)c(SCC(=O)Nc3ccc4c(c3)CCC4)nc12 5.23% [at 12.5 µM]
C=CCN(C(=O)c1ccccc1Cl)c1nc(-c2ccc(OC)cc2)cs1 7.65%
COc1ccc(Cn2nc(C)cc2OC(=O)c2c(F)cccc2F)cc1 1.12% [at 0.39 µM]
CCCN1CCN(CCCNC(=O)c2cc3c(s2)-c2c(C)cccc2OC3)CC1 0.38% [at 0.2 µM]
COc1ccc(-c2csc(NC(=O)c3ccccc3F)n2)cc1 1.37%
O=C(Nc1nc(-c2ccccc2)cs1)c1ccccc1Cl 45.7% [at 12.5 µM]
CCN(CC)CCCNC(=S)N1CCN(c2nc(-c3ccccc3)cs2)CC1 1.02% [at 0.2 µM]
O=[N+]([O-])c1ccc2c(c1)C(O)N1CCCC1=N2 (configuration not stated) 2.6% [at 12.5 µM]
CN(C)CCCN1c2ccc([N+](=O)[O-])cc2CCc2cc([N+](=O)[O-])ccc21 10.2% [at 50 µM]
CC1CC(C)CN(CCCNC(=O)c2cc3c(s2)-c2ccccc2OC3)C1 (configuration not stated) 1.49% [at 25 µM]
OC1c2c(F)cccc2N=C2CCCCN21 (configuration not stated) 1.55% [at 12.5 µM]
O=C(CSc1nc2ccccc2c(=O)n1-c1ccc(F)cc1)Nc1ccc2c(c1)CCC2 2.76%
O=c1c2cc(Cl)cc(Cl)c2nc2n1CCC2 5.87%
COc1ccccc1NC(=O)CSc1nc2ccccc2c(=O)n1-c1ccc(F)cc1 3.44% [at 6.25 µM]
Cc1cccc2c(=O)n3c(nc12)CCC3 1.55% [at 0.2 µM]
c1ccc2c(c1)CN1CCCC1=N2 1.32% [at 6.25 µM]
O=C(Nc1nc(-c2ccc(Cl)cc2)cs1)c1ccccc1Cl 4.1%
COc1ccc(-c2csc(NC(=O)c3ccccc3Cl)n2)cc1 2.47% [at 12.5 µM]
CCN(CC)CCCNC(=S)N1CCN(c2nc(-c3ccc(F)cc3)cs2)CC1 0.61% [at 0.2 µM]
O=C(CSc1nc2ccccc2c(=O)n1-c1ccc(Cl)c(Cl)c1)Nc1ccc2c(c1)CCC2 5.37%
OC1c2cc(Br)ccc2N=C2CCCCN21 (configuration not stated) 6.83%
Brc1ccc2c(c1)CN1CCCC1=N2 25.2% [at 50 µM]
OC1c2c(F)cccc2N=C2CCCN21 (configuration not stated) 0.86%
COc1ccc(Cn2nc(C)cc2OC(=O)c2ccccc2)cc1 0.91% [at 25 µM]
